Results taken from PubChem BioAssay AID1159580 (chemical genetic matrix, 2015).
“And” between values parts separate entries of the source, which are not always exact repeats. Equal entries are not always repeated. The whole screen tested about 5,500 compounds, of which about 2,000 (36%) were called active. Inconclusive results (about 18%) are left out. No stated cut-off is given here; in the data, active means normalized growth mostly below about 0.91 (no sharp cut-off); inconclusive means no clear call, values can overlap the other calls; inactive means mostly above about 0.92. The list shows a part of the results.

Assay: chemical genetic growth profiling, strain panel (AID 1159580);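 further: tested at 20 µM; growth read once vehicle control cultures reached saturation at 30 °C; 1 = growth at the plate median or of vehicle wells; lower values mean less growth of the strain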
Conditions: S. cerevisiae deletion strains, growth OD

Measured: normalized growth

N[C@H](Cc1ccccc1)C(=O)O
inactive: locus YAL013W, strain DEP1, active compounds read low 1.02 | locus YAL021C, strain ccr4, active compounds read low 1.01 | locus YAL026C, strain drs2, active compounds read low 1 | locus YAL030W, strain snc1, active compounds read low 1.01 | locus YBL061C, strain skt5, active compounds read low 1 | locus YBR009C, strain hhf1, active compounds read low 0.968 | locus YBR021W, strain FUR4, active compounds read low 0.98 | locus YBR023C, strain chs3, active compounds read low 1.01 | locus YBR171W, strain sec66, active compounds read low 0.99 | locus YBR229C, strain ROT2, active compounds read low 1.01 | locus YBR231C, strain swc5, active compounds read low 0.971 | locus YBR279W, strain paf1, active compounds read low 0.999 | locus YCL011C, strain gbp2, active compounds read low 1 | locus YCL016C, strain dcc1, active compounds read low 1.03 | locus YCL029C, strain bik1, active compounds read low 1 | locus YCL069W, strain vba3, active compounds read low 0.988 | locus YCR088W, strain abp1, active compounds read low 0.987 | locus YDL005C, strain med2, active compounds read low 0.997 | locus YDL035C, strain GPR1, active compounds read low 1.02 | locus YDL040C, strain nat1, active compounds read low 1 | locus YDL074C, strain BRE1, active compounds read low 1.05 | locus YDL101C, strain DUN1, active compounds read low 1.01 | locus YDL134C, strain PPH21, active compounds read low 1.01 | locus YDL185W, strain tfp1, active compounds read low 1 | locus YDL192W, strain arf1, active compounds read low 1.01 | locus YDR001C, strain nth1, active compounds read low 0.987 | locus YDR069C, strain doa4, active compounds read low 0.997 | locus YDR101C, strain arx1, active compounds read low 1.01 | locus YDR137W, strain rgp1, active compounds read low 0.982 | locus YDR150W, strain NUM1, active compounds read low 1.02 | locus YDR159W, strain sac3, active compounds read low 0.935 | locus YDR162C, strain NBP2, active compounds read low 1.02 | locus YDR195W, strain ref2 0.961 | locus YDR297W, strain sur2, active compounds read low 1 | locus YDR318W, strain mcm21, active compounds read low 0.993 | locus YDR334W, strain swr1, active compounds read low 0.946 | locus YDR335W, strain msn5, active compounds read low 0.994 | locus YDR388W, active compounds read low 1.01 | locus YDR392W, strain spt3, active compounds read low 0.965 | locus YDR502C, strain sam2, active compounds read low 1 | locus YEL003W, strain gim4, active compounds read low 0.983 | locus YEL037C, strain rad23, active compounds read low 0.976 | locus YEL061C, strain CIN8 (second series), active compounds read low 0.962 | locus YEL061C, strain CIN8, active compounds read low 1.01 | locus YER015W, strain faa2, active compounds read low 0.993 | locus YER016W, strain bim1, active compounds read low 1.02 | locus YER110C, active compounds read low 1 | locus YER111C, strain swi4, active compounds read low 0.999 | locus YER155C, strain BEM2 (second series), active compounds read low 0.99 | locus YER155C, strain BEM2, active compounds read low 1 | locus YER167W, strain BCK2, active compounds read low 1.01 | locus YFR010W, strain ubp6, active compounds read low 0.942 | locus YGL078C, strain dbp3, active compounds read low 1.02 | locus YGL086W, strain mad1, active compounds read low 1.01 | locus YGL167C, strain pmr1, active compounds read low 0.983 | locus YGL173C, strain kem1, active compounds read low 0.97 | locus YGL227W, strain vid30, active compounds read low 0.98 | locus YGL240W, strain doc1, active compounds read low 0.955 | locus YGL248W, strain PDE1, active compounds read low 1 | locus YGL253W, strain hxk2, active compounds read low 1 | locus YGR078C, strain PAC10, active compounds read low 1.05 | locus YGR135W, strain pre9, active compounds read low 1 | locus YGR229C, strain SMI1, active compounds read low 1.03 | locus YGR252W, strain gcn5, active compounds read low 0.935 | locus YHR013C, strain ard1, active compounds read low 1 | locus YHR027C, strain rpn1, active compounds read low 0.996 | locus YHR030C, strain SLT2, active compounds read low 1.02 and 1.05 | locus YHR079C, strain IRE1 (second series), active compounds read low 1.01 | locus YHR079C, strain IRE1, active compounds read low 1.06 | locus YHR094C, strain hxt1, active compounds read low 1 | locus YHR129C, strain ARP1, active compounds read low 1.01 | locus YHR142W, strain chs7, active compounds read low 0.992 | locus YHR200W, strain rpn10, active compounds read low 1 | locus YIL066C, strain RNR3, active compounds read low 1.02 | locus YIL073C, strain SPO22, active compounds read low 1.04 | locus YIL125W, strain kgd1, active compounds read low 0.994 | locus YIR030C, strain dcg1, active compounds read low 1.02 | locus YJL092W, strain hpr5, active compounds read low 1 | locus YJL095W, strain BCK1 (second series), active compounds read low 0.996 | locus YJL095W, strain BCK1, active compounds read low 1.02 and 1.05 | locus YJL115W, strain asf1, active compounds read low 0.979 | locus YJL129C, strain trk1, active compounds read low 1 | locus YJL134W, strain LCB3, active compounds read low 1.01 | locus YJL154C, strain vps35, active compounds read low 0.977 | locus YJL164C, strain tpk1, active compounds read low 0.979 | locus YJL166W, strain qcr8, active compounds read low 0.981 | locus YJL168C, strain set2, active compounds read low 0.992 | locus YJL187C, strain SWE1 (second series), active compounds read low 1.02 | locus YJL187C, strain SWE1, active compounds read low 1.02
